Assay [1] in a line: compounds binding Alexa647 anti-His antibody – biochemical, small-molecule microarray, 635 nm fluorescence, artefact control for SMM control protein annotation, primary screen (AID 1128).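 Note: score merges feature fluorescence with signal-to-noise for each printed compound spot.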 The note with it: higher = more signal.
The test system of assay [2] is Human papillomavirus type 1a E7 protein (residues 1-88). The assay can be described thus: HPV1a E7 small-molecule binders, primary screen, biochemical, small-molecule microarray, residues 1-88, 635 nm (AID 1129). The note with it: small-molecule microarray binding, fluorescence 635 nm; higher = more signal.
Assay [3] addresses Focal adhesion kinase 1 (Homo sapiens) (UniProt Q05397). The assay can be described thus: PTK2 protein binding on printed compound slides – biochemical, small-molecule microarray, 635/667 nm fluorescence, BSA, DTT, primary screen (AID 1130).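 Note: composite of spot emission at 667 nm and signal to noise over triplicate slides.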 The note with it: 635 nm fluorescence, higher = more signal.
Assay [4] has as its system Fibrinogen (Alexa647-labelled). The assay can be described thus: Alexa647-fibrinogen binding to printed small molecules – biochemical, small-molecule microarray, 635/667 nm fluorescence, artefact control for SMM control-protein annotation, profiling panel (AID 1131).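 Note: z-score merges 667 nm fluorescence with per-spot signal-to-noise over triplicate slides.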 The note with it: fibrinogen-A647 binding fluorescence, higher = more signal.
The target of assay [5] is Follistatin (Homo sapiens) (UniProt P19883). The assay can be described thus: FST protein binding to printed compounds – biochemical, small-molecule microarray, 635/667 nm fluorescence, primary screen (AID 1132). The note with it: 635 nm fluorescence, higher = more signal.
Sequence of Follistatin (Homo sapiens) (P19883 whole entry, looked up): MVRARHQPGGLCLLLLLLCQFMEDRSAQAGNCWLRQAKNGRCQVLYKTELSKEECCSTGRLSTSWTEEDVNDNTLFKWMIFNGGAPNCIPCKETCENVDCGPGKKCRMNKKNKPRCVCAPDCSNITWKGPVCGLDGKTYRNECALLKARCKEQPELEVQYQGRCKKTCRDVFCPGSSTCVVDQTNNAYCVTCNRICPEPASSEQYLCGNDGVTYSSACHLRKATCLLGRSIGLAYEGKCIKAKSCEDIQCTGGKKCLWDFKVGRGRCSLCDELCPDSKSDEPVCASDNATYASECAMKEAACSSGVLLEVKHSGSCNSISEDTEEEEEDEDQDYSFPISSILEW
Assay [6] addresses Fibroblast growth factor 2 (Homo sapiens) (UniProt P09038). Kind of assay: basic fibroblast growth factor binding to printed compounds – biochemical, small-molecule microarray, 635/667 nm fluorescence, primary screen (AID 1133). The following applies: FGF2, fluorescence 635/667, higher = more signal.
Assay [7] in a line: JC-1 mitochondrial potential readout, lung cancer cells – cell-based, A549, JC-1 fluorescence, basal, 24 h, 100 nL, profiling panel (AID 1138).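 Note: A549 lung adenocarcinoma cells under basal conditions with no added stimulus; test concentration not given here.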 The following applies: higher = more signal.
The test system of assay [8] is Lefty1. The assay can be described thus: Lefty1 protein binding to printed compounds – biochemical, small-molecule microarray, 635/667 nm fluorescence, primary screen (AID 1139). The following applies: fluorescence 635/667, higher = more signal.
In assay [9] the test system is wheat germ agglutinin (Triticum aestivum), Alexa647-labelled. The assay can be described thus: Alexa647-WGA lectin binding to printed small molecules – biochemical, small-molecule microarray, 635/667 nm fluorescence, artefact control for SMM control-protein annotation, profiling panel (AID 1140).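 Note: score merges 667 nm feature emission with signal to noise over triplicate slides.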 The note with it: WGA-A647 binding, 635 nm fluorescence, higher = more signal.

Assay [10] has as its target Luciferin 4-monooxygenase (Photinus pyralis) (UniProt P08659). The assay can be described thus: inhibition of purified Photinus pyralis luciferase – biochemical, luminescence, purified enzyme, 2006 set, primary screen (AID 1141).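 Note: cell-free assay with purified firefly luciferase at 100 ng per well in PBS; test concentration not given here.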 The note with it: purified firefly luciferase, SteadyGlo luminescence, 30 min; higher = more signal, called active from +8 up or from −8 down.

Activity calls are given as the source filed them.

Sequence of Fibroblast growth factor 2 (Homo sapiens) (P09038 whole entry, looked up): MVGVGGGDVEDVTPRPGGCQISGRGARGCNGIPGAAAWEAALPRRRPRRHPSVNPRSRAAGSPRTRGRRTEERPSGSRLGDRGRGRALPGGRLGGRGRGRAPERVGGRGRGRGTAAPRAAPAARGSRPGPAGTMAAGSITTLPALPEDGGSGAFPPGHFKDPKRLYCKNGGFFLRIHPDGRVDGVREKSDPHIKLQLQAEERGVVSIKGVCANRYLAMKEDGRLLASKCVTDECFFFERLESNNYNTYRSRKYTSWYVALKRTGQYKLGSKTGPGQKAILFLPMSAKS
Sequence of Luciferin 4-monooxygenase (Photinus pyralis) (P08659 whole entry, looked up): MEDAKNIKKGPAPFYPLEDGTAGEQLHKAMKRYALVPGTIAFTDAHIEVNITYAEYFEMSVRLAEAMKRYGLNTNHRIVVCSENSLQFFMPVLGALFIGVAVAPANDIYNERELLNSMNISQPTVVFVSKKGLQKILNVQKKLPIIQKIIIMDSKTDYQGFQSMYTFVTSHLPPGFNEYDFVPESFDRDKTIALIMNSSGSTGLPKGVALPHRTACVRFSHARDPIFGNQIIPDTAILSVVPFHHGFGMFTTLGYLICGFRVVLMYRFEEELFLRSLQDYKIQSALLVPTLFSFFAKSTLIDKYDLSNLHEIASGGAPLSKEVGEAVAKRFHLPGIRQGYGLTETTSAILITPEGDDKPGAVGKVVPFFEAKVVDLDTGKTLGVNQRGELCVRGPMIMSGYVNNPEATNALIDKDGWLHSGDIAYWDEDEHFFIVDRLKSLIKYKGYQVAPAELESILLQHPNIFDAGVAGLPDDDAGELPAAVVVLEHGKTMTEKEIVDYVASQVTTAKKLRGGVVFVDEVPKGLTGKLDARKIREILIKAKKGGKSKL
Sequence of Focal adhesion kinase 1 (Homo sapiens) (Q05397 whole entry, looked up): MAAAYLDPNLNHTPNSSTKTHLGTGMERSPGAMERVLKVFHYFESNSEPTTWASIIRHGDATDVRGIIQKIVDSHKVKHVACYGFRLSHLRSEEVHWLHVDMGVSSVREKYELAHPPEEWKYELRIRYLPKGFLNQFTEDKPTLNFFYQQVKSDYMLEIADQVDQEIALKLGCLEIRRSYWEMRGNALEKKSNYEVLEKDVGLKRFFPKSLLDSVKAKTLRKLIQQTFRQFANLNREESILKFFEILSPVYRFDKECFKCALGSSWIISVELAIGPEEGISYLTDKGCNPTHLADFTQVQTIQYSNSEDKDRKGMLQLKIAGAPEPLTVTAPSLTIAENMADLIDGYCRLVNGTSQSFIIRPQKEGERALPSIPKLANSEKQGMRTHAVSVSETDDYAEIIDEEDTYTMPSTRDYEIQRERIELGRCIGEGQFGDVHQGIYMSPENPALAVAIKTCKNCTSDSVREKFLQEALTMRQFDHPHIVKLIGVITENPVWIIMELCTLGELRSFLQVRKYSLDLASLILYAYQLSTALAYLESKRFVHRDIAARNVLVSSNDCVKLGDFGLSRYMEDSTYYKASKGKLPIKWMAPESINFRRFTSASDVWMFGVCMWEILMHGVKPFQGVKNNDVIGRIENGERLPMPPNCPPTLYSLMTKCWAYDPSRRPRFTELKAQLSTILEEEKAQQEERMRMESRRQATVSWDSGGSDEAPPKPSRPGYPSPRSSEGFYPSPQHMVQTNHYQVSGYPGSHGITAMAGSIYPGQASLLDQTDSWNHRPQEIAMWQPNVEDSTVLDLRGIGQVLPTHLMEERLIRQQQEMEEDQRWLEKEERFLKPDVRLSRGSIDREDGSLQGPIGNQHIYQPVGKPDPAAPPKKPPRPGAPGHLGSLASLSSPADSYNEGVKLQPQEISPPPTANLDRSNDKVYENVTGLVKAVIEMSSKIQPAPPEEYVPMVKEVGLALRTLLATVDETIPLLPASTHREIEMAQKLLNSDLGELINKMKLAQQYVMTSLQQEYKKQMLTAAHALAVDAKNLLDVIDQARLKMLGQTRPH

Consider `CSCC[C@@H]1NC(=O)CC=C[C@@H](C)COC(=O)[C@H](C)COC1=O`, for which the composite z-score in assay [1] was -1.14; in [2], -1.34; in assay [3], -0.697; in assay [4], -3.03; in assay [5], 1.45; in assay [6] it was 1.95. The values for the composite z-score in assay [8] and in assay [9] were 1.85 and -0.663, respectively. Further, the z-score was 1.64 in assay [7] and -1.95 (inactive) in [10].
For `O=C1C[C@@H](O)[C@@H](O)[C@@H]2[C@@H]3C(=O)N(c4ccc(F)cc4F)C(=O)[C@@H]3CC[C@H]12`, the composite z-score was 0.387 in assay [1]; 0.503 in assay [2]; 0.0336 in assay [3]; 0.428 in [4]; 0.549 in assay [5]; 0.401 in [6]. The composite z-score was found to be 0.645 in [8] and 0.304 in assay [9]. Besides, the z-score in assay [7] is -0.834; in assay [10], -0.211 (inactive).
As to `CCCC[C@H]1CN2[C@@H](CC[C@@H](C)[C@@H]2c2ccc(Br)cc2)C(=O)O1`, the composite z-score in assay [1] stood at 0.256; in [2], 1.17; in assay [3], 0.307; in assay [4], 0.831; in assay [5], 0.53; in assay [6] it was 0.198. Also, the composite z-score is 0.326 in assay [8] and 0.542 in [9]. The z-score in assay [7] is 0.962; in assay [10] it was -2.12 (inactive).
Turning to `CC(=O)OC[C@H]1O[C@@H](ON=C(C)CCC(=O)OC[C@H]2O[C@H](C#Cc3ccccc3)C=C[C@@H]2Oc2ccc(C)cc2)[C@H](OC(C)=O)[C@@H](OC(C)=O)[C@@H]1OC(C)=O`, the composite z-score in assay [1] is 0.48; in assay [2] it was 0.843; in [3], 0.108; in [4], 0.705; in assay [5], 0.753; in assay [6], 1.26. For the same compound, the composite z-score was 0.648 in assay [8] and 0.307 in assay [9]. For the same compound, the z-score in [7] was 1.08; in assay [10] it was -0.305 (inactive).
In the case of `O=C1C[C@H](c2ccccc2)[C@H](c2ccc(Br)cc2)O1`, the composite z-score in assay [1] is 0.443; in assay [2], -0.374; in [3] it was 0.718; in assay [4], -0.233; in assay [5], -0.126; in assay [6] it was -0.0946. Moreover, the composite z-score in assay [8] is 0.0985; in [9], -0.236. Further, the z-score was -0.421 in assay [7] and -1.8 (inactive) in assay [10].
Take `COC(=O)[C@H](Cc1ccccc1)NC(=O)[C@@H](C)CO`: the composite z-score in assay [1] is 0.0868; in assay [2] it was -0.196; in [3] it was -0.233; in [4], 0.115; in [5], 1.28; in assay [6], 0.592. For the same compound, the figures for the composite z-score in assay [8] and in [9] were 1.5 and 0.821, respectively. The z-score in [7] is -1.2; in assay [10], 0.716 (inactive).
Turning to `CC(C)=CCCC(C)=CCON=C1C[C@@H](O)[C@@H](O)[C@@H]2[C@@H]3C(=O)N([C@@H](C)c4ccccc4)C(=O)[C@@H]3CC[C@@H]12`, the composite z-score in [1] is 0.509; in [2], 0.499; in assay [3], 0.276; in [4] it was 0.297; in [5], 0.462; in assay [6], 0.58. Further, the composite z-score was 0.6 in assay [8] and 0.0833 in assay [9]. Besides, the z-score in assay [7] is -0.569; in assay [10] it was 0.391 (inactive).
As for `C=CC[C@@H]1C=C[C@H](ON=C2C[C@@H](O)[C@@H](O)[C@@H]3[C@@H]4C(=O)N(CC)C(=O)[C@@H]4CC[C@@H]23)[C@@H](CO)O1`, the composite z-score is -2.3 in assay [1]; -1.1 in assay [2]; 0.382 in assay [3]; -1.15 in [4]; -0.707 in [5]; 0.119 in assay [6]. In addition, the figures for the composite z-score in assay [8] and in assay [9] were 0.158 and -1.41, respectively. The z-score is -0.992 in assay [7] and 1.3 (inactive) in assay [10].
On to `O=C1[C@H]2[C@H]3[C@H](O)[C@H](O)CC(=NOC[C@@H](O)COCc4ccco4)[C@@H]3CC[C@H]2C(=O)N1c1cccc(Oc2ccccc2)c1`, for which the composite z-score in assay [1] is -1.01; in assay [2] it was -0.964; in assay [3], -0.535; in [4], -0.535; in assay [5] it was 0.942; in assay [6] it was 0.285. Also, the composite z-score came to 0.0743 in assay [8] and 0.196 in assay [9]. Further, the z-score is -0.268 in assay [7] and 0.921 (inactive) in [10].
As to `CC(CCN1CCCCc2nc(C)c(C)cc21)=NO[C@H](C)c1cn([C@@H]2COC[C@H]2O)nn1`, the composite z-score in assay [1] worked out at 0.968; in [2], 0.12; in assay [3], 0.422; in assay [4], 0.41; in assay [5], 1.26; in assay [6], 1.33. For the same compound, the results for the composite z-score in assay [8] and in [9] were 1.38 and -0.0522, respectively. The z-score in assay [7] was -0.624; in assay [10], 1.05 (inactive).
For `CC(C)CON=C1[C@H]2CCn3c(=O)n(C)c(=O)n3[C@H]2[C@H](O)[C@@H]2O[C@H]12`, the composite z-score came to 0.457 in [1]; 0.398 in assay [2]; 0.0335 in assay [3]; 0.413 in [4]; 0.581 in [5]; 0.411 in assay [6]. In addition, the composite z-score in assay [8] amounted to 1.02; in assay [9], 0.324. Also, the z-score is 0.563 in [7] and -0.571 (inactive) in assay [10].
As to `C[C@H]1CC[C@@H](C(=O)O)N[C@@H]1c1ccc(C#Cc2ccccc2)cc1`, the composite z-score in [1] amounted to 1.53; in assay [2], 1.06; in [3] it was 0.454; in assay [4] it was 0.918; in [5], 1.07; in assay [6], 0.551. Also, the composite z-score amounted to 0.608 in assay [8] and 1.11 in assay [9]. Also, the z-score in assay [7] is -2.02; in assay [10], -9.82 (active).
Turning to `CO[C@@H]1C=CCC(=O)N[C@@H](C)C(=O)OC[C@@H](NS(=O)(=O)c2ccc(C)cc2)[C@H](C)C=CCC(=O)OC[C@H]1C`, the composite z-score in assay [1] was -0.605; in assay [2], -0.56; in [3], -0.0987; in assay [4], -0.14; in [5] it was 0.833; in [6], 0.638. Also, the composite z-score was found to be 0.841 in assay [8] and 0.326 in assay [9]. Also, the z-score in assay [7] is -0.198; in assay [10], -0.567 (inactive).
With `COC(=O)[C@@H]1CC[C@H](C)[C@@H](c2ccc(Br)cc2)N1C[C@H](O)CN=[N+]=[N-]`, the composite z-score in assay [1] is 0.383; in assay [2] it was -0.459; in [3], 0.709; in [4], 0.118; in assay [5], -0.117; in assay [6], 0.0395. Also, the composite z-score in assay [8] stood at 0.17; in assay [9], 0.162. Also, the z-score in assay [7] is -0.821; in assay [10], -0.169 (inactive).
Take `O=C(NN=C1C[C@@H](O)[C@@H](O)[C@@H]2[C@@H]3C(=O)N(Cc4ccc5c(c4)OCO5)C(=O)[C@@H]3CC[C@@H]12)OCc1ccccc1`: the composite z-score in assay [1] was 0.921; in assay [2], 0.0191; in assay [3], 0.28; in assay [4], 0.057; in assay [5], -0.137; in assay [6] it was -0.0806. Further, the results for the composite z-score in assay [8] and in [9] were -0.257 and 0.227, respectively. Besides, the z-score was -0.734 in assay [7] and 1.02 (inactive) in assay [10].
Regarding `CO[C@@H]1COC(=O)[C@H](COCc2ccccc2)NC(=O)CC=C[C@@H](C)[C@H](OC)COC(=O)[C@@H](C)NC(=O)CC=C[C@H]1C`, the composite z-score in assay [1] is -1.39; in assay [2], -1.64; in assay [3], -0.474; in [4] it was -1.65; in assay [5], 1.07; in assay [6], 1.16. Also, the composite z-score was 0.979 in assay [8] and -0.999 in [9]. For the same compound, the results for the z-score in assay [7] and in assay [10] were 1.27 and -0.963 (inactive), respectively.

Source of the values: PubChem BioAssay.
